Test results from PubChem BioAssay (NCATS).
Inconclusive results are not listed.

Experiment: qHTS Assay for Lipid Storage Modulators (AID 1519)
Settings: Drosophila S3 cells, BODIPY lipid droplet/cell ratio, laser cytometry; measured here: cell count channel max response; cells loaded with oleic acid
How it was run: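 Cells seeded at 5,000 per well were treated with compounds over a concentration series and loaded with oleic acid (400 uM, as added). Lipid droplet fluorescence (488 nm excitation, 500-530 nm channel) was read by laser-scanning cytometry and normalized to 20 uM Triacsin C.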
CON gave a max response of 12.5%.
CC(=O)OC1CC(OC(C)=O)[C@]2(C)C(CC(=O)[C@]3(C)C2CC[C@@]2(C)C(c4ccoc4)OC(=O)C4O[C@@]423)C1(C)C (stereo partly drawn) showed a max response of 11.4%.
With Cc1ccc2c(c1)CC[C@H]1CC(=O)CC[C@@]21C the max response was -2.47%.
With COc1ccc(-c2cc(=O)c3c(O)cc(O[C@@H]4OC(COC5OC(C)C(O)C(O)[C@@H]5O)C(O)C(O)C4O)cc3o2)cc1 (stereo partly drawn) the max response was -4.97%.
With CCN(CC)Cc1ccc(Nc2ccnc3cc(Cl)ccc23)cc1O the max response was 18.7%.
Compound CCN1CCN(C(=O)NC(C(=O)NC2C(=O)N3C2SC(C)(C)C3C(=O)O)c2ccccc2)C(=O)C1=O (stereo not drawn) has a max response of -3.83%.
COc1ccc2c(c1)[C@]1(C)CCC(=O)C[C@H]1CC2 gave a max response of -1.73%.
CCCCCC(=O)Cc1cc(O)cc(O)c1C(=O)Oc1cc(CC(=O)CCCCC)c(C(=O)O)c(OC)c1 showed a max response of 7.66%.
Work on COc1c(OC)c2occc2c2oc(=O)ccc12 yielded a max response of 0.397%.
In the case of CCCCC(=O)Oc1ccccc1C(=O)O, the max response is reported as 5.62%.
CC1(O)CC2C(CC1O)C2(C)C (stereo not drawn) gave a max response of -5.99%.
With Nc1nc2c(nc(Sc3ccc(Cl)cc3)n2C2OC(CO)C(O)C2O)c(=O)[nH]1 (stereo not drawn) the max response was 14.6%.
With COc1ccc(C2CC(=O)c3c(O)cc(O)cc3O2)cc1O (stereo not drawn) the max response was 3.05%.
Compound C=C(C)C1CC=C(CO)CC1 (stereo not drawn) has a max response of -1.53%.
Compound O=C1CC(c2ccc(O)c(O)c2)Oc2cc(O)cc(O)c21 (stereo not drawn) has a max response of -10.3%.
Compound COc1ccc(/C=C/C(=O)c2ccc(O)cc2O)cc1OC has a max response of -8.55%.
Work on COC(=O)CC1C(C)(C)C(=O)C2CC3=C4CC(=O)OC(c5ccoc5)[C@]4(C)CCC3[C@@]1(C)C2=O (stereo partly drawn) yielded a max response of 14.1%.
With C/C=C1\C2C=C(C)C[C@@]1(N)c1ccc(=O)[nH]c1C2 the max response was 9.87%.
